# Beta apoptosis: beta cell apoptosis inhibition | INS-1E cytokine-induced death, ATP luminescence, 48 h; percent of positive-control rescue, neutral wells zero | protection from apoptosis, % (test concentration not listed) | 300,000 compounds, 0.8% hits | AID 435005;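 active = Every replicate reaches about 75%, or at least half do and their mean reaches it too, limit read from the data; inconclusive = At least half of replicates reach the limit but their mean does not; inactive = Under half of replicates reach the limit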;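 note: 0% = cytokine-treated negative control wells and 100% = positive control rescue; higher means more ATP so stronger rescue from cytokine killing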
# CSC inhib: blocks cancer stem cells; cancer stem cell-like cells viability, luminescence; inhibition, % at 7.5 µM; 300,000 compounds, 1.1% hits; AID 2717; in the data active = inhibition above about 75%; inconclusive = no clear call, values can overlap the other calls; tested in HMLE shEcad cells
# PfHsp90 yeast 2: inhibits growth of yeast expressing Plasmodium falciparum Hsp90; S. cerevisiae expressing PfHsp90, BacTiter-Glo ATP, 48 h; yeast lacking PDR1 and PDR3 efflux regulators; inhibition, % at 9.4 µM; 310,000 compounds, 0.32% hits; AID 504621;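 active = every replicate shows inhibition above about 80%, whatever the replicate mean, limit read from the data; inconclusive = mean inhibition reaches the set limit but some replicate falls short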;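 note: 0% = DMSO neutral controls and 100% = 20 µM radicicol positive controls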
# Calb FLC: affects C. albicans growth with fluconazole; 300,000 compounds, 0.57% hits; C. albicans CaCi-2 (fluconazole-resistant clinical isolate) + fluconazole, Alamar Blue growth, 48 h; growth inhibition, % (test concentration not listed); AID 1979;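 active = growth inhibition above about 58% in most replicates, limit read from the data, passing the limit was not always enough; inconclusive = exactly half the replicates above a set limit; inactive = most replicates below a set limit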;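 note: all wells also contain fluconazole at 8 µg/ml as a sub-toxic cotreatment; 0% = median of DMSO wells and 100% = median of geldanamycin control wells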
# Shn3 inh set2: Schnurri-3 reporter inhibition in Clone20 osteoblasts. Clone20 osteoblast Shn3 3'UTR firefly luciferase, 24 h. inhibition, % at 12.5 µM. 360,000 compounds, 0.52% hits. AID 588674;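 active = mean inhibition of at least 75% with every replicate also reaching 75%; inconclusive = mean inhibition at least 75% but some replicate below; inactive = mean inhibition below 75%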;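 note: 0% = median of neutral control wells and 100% = pilot-screen positive control compound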
# An asterisk follows results filed as active; ? = inconclusive; · = no result shown. Compounds with a hit are over-represented: about 2.2% of the library has one in this group of screens.
SMILES,Beta apoptosis,CSC inhib,PfHsp90 yeast 2,Calb FLC,Shn3 inh set2
CNC1=C(N(C(C)=O)c2ccc(Br)cc2)C(=O)c2ccccc2C1=O,131.1*,105.1*,7.8,102.7*,77.8
COc1ccc(NC(=O)N2CCCC2C(=O)NCc2cccs2)cc1 (stereo not given),0.0,-3.8,-4.5,-1.2,5.3
O=C(NCCc1ccccn1)c1c(-c2ccsc2)sc2ccccc12,·,·,-3.5,·,14.2
O=C(N/N=C/c1ccco1)c1cccc(N2Cc3ccccc3C2)c1,-5.0,-7.0,-11.9,4.8,-1.6
Cc1cc(N/N=C/c2cccc(Cl)c2)nc(NCc2ccccc2)n1,12.6,56.0,2.1,-5.0,2.0
NC(=NCCc1c[nH]c2ccccc12)NC(=O)c1ccc(F)cc1,-5.1,32.8,12.3,-4.3,-0.8
Cc1ccc(C)c(S(=O)(=O)Nc2ccc(O)c(C(=O)O)c2)c1,-5.0,3.6,17.0,-5.0,0.4
CC(=O)C[C@H](O)CC(=O)[C@H]1OC(=O)CCCCCCc2ccccc21,-9.5,·,0.5,·,-10.2
OCCN1CCN(C2CCC(c3ccc(F)cc3)c3ccc(F)cc32)CC1 (stereo not given),22.0,82.7*,7.3,64.8,·
CC(C)(C)OC(=O)N1CCN(C(=O)c2cccnc2Cl)CC1,7.2,-0.4,4.0,-1.8,4.5
O=C(NCC1CCCO1)c1cc([N+](=O)[O-])ccc1N1CCC(Cc2ccccc2)CC1 (stereo not given),10.0,·,97.5*,·,19.4
Cc1nc(Nc2cnc(/C=C/c3cc(C(=O)Nc4cccc(C(F)(F)F)c4)ccc3C)cn2)cc(N2CCNCC2)n1,106.8*,136.2*,·,9.3,·
CCOc1ccc(NC2=CC(=O)C(=O)c3ccccc32)cc1,·,·,-73.9,·,11.9
C/C(CC(=O)Nc1ccc(Cl)c(C(F)(F)F)c1)=N\NC(=O)c1cc2ccccc2cc1O,4.3,75.7*,-4.9,2.6,-17.8
COC(=O)c1cc(NC(=O)c2ccccc2)c(=O)oc1C,-2.8,3.4,22.9,1.7,-29.1
COc1ccc(NCc2nnc(SCC(=O)Nc3nc(-c4ccccc4)cs3)n2-c2ccccc2)cc1,?,-4.0,5.3,-4.9,16.5
CC1CCN(C(=O)Cn2c3ccccc3c3nc4n(c(=O)c32)CCS4)CC1,4.2,-4.8,4.1,90.8*,12.0
CC1=C(C(=O)N(C(C)C)C(C)C)CC(CC(=O)NCc2cccs2)C(=O)N1CCC1=CCCCC1 (stereo not given),·,·,·,·,-0.2
CCc1oc2ccccc2c1C(=O)c1cc(Br)c(O)c(Br)c1,-3.4,85.1*,-2.1,·,8.6
COc1cccc(C(C)(O)c2nc(/C=C/c3ccccc3)cs2)c1 (stereo not given),·,·,·,·,0.7
COc1cccc(Nc2nc(-c3ccccc3)nc3ccccc23)c1,8.3,91.5*,-80.0,12.6,12.2
Cc1ccc(S(=O)(=O)NCC(=O)OCc2nnc(-c3ccccc3)o2)cc1,-1.0,6.4,-0.1,-0.5,-9.1
CN1CCN(c2ccc(S(=O)(=O)N3CCCCC3)cc2NC(=O)/C=C/c2ccc(Cl)c([N+](=O)[O-])c2)CC1,·,98.4*,-3.9,1.3,3.8
O=c1ccc2c([nH]1)CCCCCCCCCC2,-2.3,19.7,-4.7,3.1,-0.5
CC(=O)C1=C(C)NC(SCC(=O)c2ccc(Cl)cc2Cl)=C(C#N)C1c1ccco1 (stereo not given),104.6*,22.5,-22.9,21.8,23.3
SMILES,Beta apoptosis,CSC inhib,PfHsp90 yeast 2,Calb FLC,Shn3 inh set2
CCN(CC)c1ccc(/C=C/c2nc3ccccc3s2)cc1,-1.5,90.4*,·,?,·
CN(/N=C/c1ccc(O)cc1O)c1nc(-c2ccccc2)cc(-c2ccccc2)n1,3.6,88.8*,-14.0,18.2,3.4
CC(C)(CO)NC(=S)NCc1ccco1,-1.0,-2.7,2.6,17.9,0.5
CCCCCCCCCc1nc2sc3c(c2c(=O)n1NC(=O)c1ccccc1[N+](=O)[O-])CC(C)(C)OC3,4.0,107.4*,-14.2,-22.5,9.0
O=C(O)CCCCCn1c(O)c(C=C2N=c3ccccc3=N2)sc1=S,·,-8.7,0.7,83.2*,-30.9
COc1ccc(/C=C/c2c(-c3ccc(OC)cc3)sc3ccc(N4CCOCC4)cc23)cc1,3.6,25.8,5.9,-3.3,-19.0
CC(=O)Nc1ccc(S(=O)(=O)N2CCN(S(=O)(=O)N3CCC(C)CC3)CC2)cc1,5.2,-1.0,-50.3,0.1,0.6
C=C(CC1([C@@H](NP(=O)(c2ccccc2)c2ccccc2)[C@H]2C[C@@H]2CCCC)CC1)c1ccccc1,38.1,123.3*,15.3,-13.9,-1.0
Cc1cc(F)ccc1NC(=O)CCc1ccc(S(=O)(=O)N2CCOCC2)cc1,-0.3,-6.5,-1.2,·,-2.9
CCc1cc(C(=O)NNC(=S)Nc2cccc(C)c2)cs1,-0.7,-10.3,14.4,?,-77.9
CCN(CC)S(=O)(=O)c1ccc2c(c1)C(=NO)c1cc(S(=O)(=O)N(CC)CC)ccc1-2,21.8,85.4*,-6.2,-1.4,64.0
O=C(NC1CCCCC1)c1cc(S(=O)(=O)N2CCCC2)ccc1Cl,-2.5,6.3,17.9,-4.9,11.1
COc1ccccc1-c1cc(C(F)(F)F)nc(S(=O)(=O)CCCC(=O)NCc2ccc(F)cc2)n1,-29.1,76.6*,·,-21.7,88.1*
COc1ccc(OC)c(NC(=O)c2c3c(nc4ccccc24)CCC3)c1,2.9,-4.3,-15.2,65.8*,3.5
CC(=O)c1ccc(N2CCN(c3ccc(S(=O)(=O)NCCCN(C)C)cc3[N+](=O)[O-])CC2)cc1,21.9,81.5*,13.8,7.2,?
COc1ccc(C(=O)O/N=C2\C(=O)N(C)c3ccccc32)cc1,-20.6,-2.6,105.3*,-10.9,-7.0
COc1ccc(CNc2ncnc3sccc23)cc1,75.4*,2.2,-261.5,-11.3,?
Cc1cc(=O)oc2cc(OCC(=O)N/N=C/c3ccccc3O)ccc12,0.6,·,-61.8,0.7,2.9
CC1(C)CC(N2CCN(Cc3ccccc3)CC2)=CC(=[N+]2CCCCC2)C1,108.5*,-2.5,-14.0,82.7*,81.9
COc1cccc(N2CCN(c3nc(C)cc(C)c3C#N)CC2)c1,-0.7,4.7,3.9,-11.3,-4.9
CC(CNc1nc2ccccc2n2cnnc12)c1ccccc1 (stereo not given),7.5,-17.2,-0.9,-2.2,-12.2
COc1ccc(-c2sc3ccccc3c2/C=C/c2ccc(N)cc2)cc1,0.2,96.8*,-10.7,·,-9.9
CN(C)N1C(N)=C(C#N)C(c2cccc3ccccc23)C2=C1CC(c1ccccc1)CC2=O (stereo not given),-0.7,80.1*,6.6,0.9,18.3
COc1cccc(/C=N/NC(=O)c2c(-c3ccccc3)noc2C)c1OC,3.2,10.5,-0.1,4.4,-8.4
CC(=O)C1=C(c2ccccc2)NC(=O)NC1c1cccs1 (stereo not given),-4.8,-1.8,9.7,1.1,2.3
CC(C)(C)CC(=O)Nc1nnc(C(F)(F)F)s1,3.3,-0.7,1.9,81.5*,7.1
O=c1cc(-c2ccc(O)cc2)oc2c1ccc1ccccc12,-5.7,24.5,6.4,·,-14.9
O=C(NC(=S)NCCc1ccccc1)C1CCCCC1,3.5,101.7*,0.7,-21.9,-4.9
